Laboratory results: PubChem BioAssay AID1903 (Southern Research Specialized Biocontainment Screening …, 2009)
In all, about 310,000 compounds went through this assay and about 1,200 (0.39%) were called active. No rule for the calls is given here. These entries were drawn from the full list. Entries with a potency or affinity are not part of this list.

Target: Large T antigen (Simian virus 40) (UniProt P03070)
Assay: TAg ATPase/helicase activity blockers – biochemical (AID 1903)
Settings: SV40 large T antigen ATPase/helicase inhibition assay; at 20 µM; active compounds read high

Sequence of Large T antigen (Simian virus 40) (P03070 whole entry, looked up): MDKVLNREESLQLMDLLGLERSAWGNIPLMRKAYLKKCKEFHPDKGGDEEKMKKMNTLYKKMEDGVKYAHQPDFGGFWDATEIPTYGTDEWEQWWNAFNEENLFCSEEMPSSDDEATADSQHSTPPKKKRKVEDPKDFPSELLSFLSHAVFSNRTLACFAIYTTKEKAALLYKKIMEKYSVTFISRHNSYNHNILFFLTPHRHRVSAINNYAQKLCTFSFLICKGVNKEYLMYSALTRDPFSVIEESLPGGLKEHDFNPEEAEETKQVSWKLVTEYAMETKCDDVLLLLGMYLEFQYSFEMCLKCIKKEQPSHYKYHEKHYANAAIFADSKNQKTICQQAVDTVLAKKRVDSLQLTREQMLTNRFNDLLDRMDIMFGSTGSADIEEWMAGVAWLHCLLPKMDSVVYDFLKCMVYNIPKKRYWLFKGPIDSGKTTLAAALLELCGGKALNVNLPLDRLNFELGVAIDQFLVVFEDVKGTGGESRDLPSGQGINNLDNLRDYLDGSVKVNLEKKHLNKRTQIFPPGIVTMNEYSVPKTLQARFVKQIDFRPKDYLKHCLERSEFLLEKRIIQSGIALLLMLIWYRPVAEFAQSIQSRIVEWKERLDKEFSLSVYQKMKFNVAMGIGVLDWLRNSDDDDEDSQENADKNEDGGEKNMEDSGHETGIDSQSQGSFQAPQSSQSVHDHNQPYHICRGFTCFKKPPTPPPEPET

inhibition, inactive:
CCOc1ccccc1C(=O)NCC(=O)N(C)Cc1cccnc1 0.45%, CC1CCc2cc(F)ccc2N1C(=O)c1cc2nc(-c3ccco3)cc(C(F)(F)F)n2n1 (stereo not drawn) 0.153%, Cc1ccc(-c2cc(O)cc3sc(=O)oc23)cc1C 9.82%, O=c1oc2c(-c3cccc(F)c3)cc(O)cc2s1 6.75%, Cc1cc(NC(=O)CSc2nnc3c(C)cc4ccccc4n23)no1 23.4%, CCc1cccc(C)c1NC(=O)CCCSc1nc2ccccc2s1 3.33%, COc1ccc(NCc2nnc(SCC(=O)c3ccc(OC)cc3)n2C)cc1 21.2%, CCOc1ccc(NCc2nnc(SCC(=O)Nc3cc(C)on3)n2-c2ccccc2OC)cc1 15.1%, COc1ccccc1-n1c(CNc2ccc(F)cc2)nnc1SCC(=O)Nc1cc(C)on1 25.1%, COc1ccc(NCc2nnc(SCC(=O)Nc3ccc(OC)cc3)n2C)cc1 9.42%, CS(=O)(=O)N1CCc2cc(S(=O)(=O)N3CCCCC3)ccc21 11.4%, COc1ccc(C(C)=O)cc1COc1ccc(Cl)cc1Cl 1.32%, Cc1ccc(S(=O)(=O)N(CC(=O)Nc2cccnc2)c2cccc(Br)c2)cc1 14.9%, Cc1cc(C)nc(Nc2ccc(O)cc2)n1 45.6%, Oc1ccc(Nc2nc3ccccc3nc2Nc2ccc(O)cc2)cc1 35%, Cc1cc(C)nc(Nc2ccc(C(=O)O)cc2)n1 3.63%, Oc1ccc(Nc2nnc(-c3ccc(O)cc3)c3ccccc23)cc1 20.3%, O=C(OC1CCCCC1=O)c1cccc(S(=O)(=O)N2CCOCC2)c1 (stereo not drawn) 1.22%, CC(=O)Nc1cccc(-c2csc(NCc3ccco3)n2)c1 13.3%, CCOC(=O)C1=C(C)Nc2nc(C)nn2C1c1cc(OC)ccc1OC (stereo not drawn) 5.76%, Nc1cccc2c3c(oc12)CCCC3 4.56%, O=C(Nc1ccc(-c2ccc3nncn3n2)cc1)C1CCCC1 0.86%, CCC(C)N(C(=O)COC(=O)c1ccccc1SCC(=O)N1CCCC1)C1CCS(=O)(=O)C1 (stereo not drawn) 1.39%, c1ccc(Cn2nnnc2CN2CCN(c3ncccn3)CC2)cc1 0.78%, CCCc1cc(C(N)=O)c(NC(=O)c2cc(C)on2)s1 8.78%, Cc1csc(C(=O)NCC(=O)NNC(=O)c2cccc(Cl)c2)c1 0.72%, CCn1nc(C(=O)Nc2nc3ccc(C)cc3s2)c2ccccc2c1=O 0.39%, COc1cc(/C=N/NC(=O)C2c3ccccc3Oc3ccccc32)ccc1O 13.3%, COc1cc(/C=N/NC(=O)CC(=O)NC2CCCCC2)ccc1O 26.4%, COc1cc(/C=N/NC(=O)NC2CCCCC2)cc(OC)c1O 31.1%, COc1cc(/C=N/NC(=O)NC23CC4CC(CC(C4)C2)C3)ccc1O 26.5%, COc1ccc(C(CNC(=O)c2ccc(S(=O)(=O)Nc3ccc(F)cc3)cc2)N(C)C)cc1 (stereo not drawn) -1%, CC(=O)Nc1ccc(S(=O)(=O)NCCC(=O)OCC(=O)N2CCN(C(=O)c3ccco3)CC2)cc1 2.76%, COc1ccc(OC)c(-c2csc3nnc(SCC(=O)Nc4ccc(NC(C)=O)cc4)n23)c1 3.77%, C=CCC(C(=O)NC(C)c1ccccc1)C(=O)NC(C)c1ccccc1 (stereo not drawn) 0.99%, CCOc1cc(N2C(=O)CC3CS(=O)(=O)CC32)c(OCC)cc1NC(=O)c1ccccc1 (stereo not drawn) -8.08%, CCOc1cc(NC(=O)c2ccccn2)c(OCC)cc1NC(=O)c1ccccc1 8.84%, CCCSc1nnc(N)s1 14.6%, CCN1C(=O)c2ccccc2Sc2ccc(C(=O)NCCC(C)C)cc21 18.1%, CCOC(=O)C1CCCN(S(=O)(=O)Cc2ccc(Cl)cc2)C1 (stereo not drawn) 5.43%, Cc1ccc(NC(=O)C(=O)NN)cc1 4.15%, NNC(=O)C(=O)Nc1ccc(Cl)c(Cl)c1 4.78%, Cc1ccc(N=C2C(=O)Nc3ccc(Br)cc32)cc1 4.2%, COC(=O)CN1C(=O)C(C)(C)Oc2ccc(C(=O)Nc3ccccc3F)cc21 -0.69%, O=[N+]([O-])c1cc(/C=N\Nc2nc(-c3ccccc3)cs2)ccc1O 14.1%, Cc1csc(N/N=C/c2ccc([N+](=O)[O-])cc2)n1 12%, O=C(c1ccc2c(c1)OCCO2)C1CCN(S(=O)(=O)c2ccc(F)cc2)CC1 0.84%, Fc1ccc(-c2n[nH]c(=S)n2/N=C/c2c[nH]c3ccccc23)cc1 1.41%, S=c1[nH]nc(-c2cc(-c3ccccc3)n[nH]2)n1/N=C/c1cccs1 10.5%, Cc1cc(C)n(/N=C/c2c[nH]c3ccccc23)c(=O)c1 0.69%, Cc1nnc(C)n1/N=C/c1cccs1 13.5%, CCCCn1c(O)c(N=NC(=O)c2ccccc2NS(=O)(=O)c2cccs2)c2ccccc21 14.3%, O=c1ccc(S(=O)(=O)N2CCC(Cc3ccccc3)CC2)c[nH]1 7.63%, CN(CCNC(=O)CCNC(=O)Cn1ccc2ccccc2c1=O)Cc1ccccc1 15.1%, Nc1nc(SCc2cccc([N+](=O)[O-])c2)n[nH]1 4.99%, C=CCn1c(SCC(=O)NC2CCCC2)nnc1-c1cccnc1 3.08%, C=CCn1c(SCC(=O)Nc2ccc3c(c2)OCO3)nnc1-c1ccccc1OC 1.62%, C=CCn1c(SCC(=O)Nc2ccc(C(=O)O)cc2)nnc1-c1cccnc1 8.53%, CCn1c(SCC(=O)O)nnc1-c1ccccc1OC 1.77%, CCn1c(SCC(=O)OC)nnc1-c1ccc(C)cc1 22.5%, C=CCn1c(SCC(=O)c2ccc(OC)cc2)nnc1-c1cc2cccc(OC)c2o1 6.55%, CCn1c(SCC(=O)C(C)(C)C)nnc1-c1ccccc1OC -1.72%, CCn1c(SCC(=O)c2ccc(C)cc2)nnc1-c1ccncc1 3.96%, O=C1OCc2cc(NC(=O)C3CCCCC3)ccc21 2.69%, COc1cccc(-c2cc(CC3(O)CCN(CCCc4ccccc4)CC3)on2)c1 8.74%, Cc1ccc(S(=O)(=O)N2CCN(S(=O)(=O)N(C)C)CC2)c(C)c1 3.46%, COc1ccc(-n2c(C)cc(-c3csc(NC(=O)c4ccc(S(=O)(=O)N(C)C)cc4)n3)c2C)cc1 11.5%, Cc1c(CC(=O)NCCCC(=O)O)c(=O)oc2cc3oc4c(c3cc12)CCCC4 10%, CC(C)CCNC(=O)C1CC(=O)N(C2CCCC2)C1 (stereo not drawn) -3.66%, S=C(NCC1CCCO1)Nc1ccc(Cl)c(Cl)c1 (stereo not drawn) 13.5%, Cc1ccc(CCN2CC(C(=O)NCCCN3CCN(C)CC3)CC2=O)cc1 (stereo not drawn) 3.28%, c1ccc(-n2nnnc2-n2nnc3ccccc32)cc1 9.04%, COCCN=C1Sc2nc3ccc(C)cc3cc2CN1Cc1ccco1 19.9%, Cc1cccc2cc3c(nc12)SC(=NCC1CCCO1)N(Cc1ccco1)C3 (stereo not drawn) 26%, Cc1ccc(Nc2nc(-c3ccc(F)cc3)cs2)nc1 9.89%, c1ccc(-c2csc(Nc3ncccn3)n2)cc1 0.05%, Oc1ccc(-c2csc(Nc3ncccn3)n2)cc1 6.13%, Oc1ccc(-c2csc(Nc3ccccn3)n2)cc1 22.2%, Cc1csc(Nc2cccc3ccccc23)n1 11.9%, Cc1ccnc(Nc2nc(-c3ccc(O)c(O)c3)cs2)c1 32.9%, Cc1cccc(Nc2nc(-c3ccc(O)c(O)c3)cs2)n1 30.3%, c1ccc(-c2csc(Nc3ccccn3)n2)cc1 9.23%, Cc1c(/C(Cc2ccccc2)=N/O)c2ccccc2n1C 15.5%, COc1ccccc1N(Cc1ccccc1)S(=O)(=O)c1cccc(C(=O)Nc2cc(C)ccn2)c1 11.2%, O=C(Nc1ccc2c3c(cccc13)CC2)c1ccc(Br)o1 -1.82%, O=C(COC(=O)c1cc(S(=O)(=O)N2CCOCC2)ccc1Cl)Nc1ccc2c(c1)OCO2 -0.55%, O=C(Cn1nnc2ccccc21)NC1CCCCC1 7.66%, CC(C(N)=O)N1c2cccc3cccc(c23)S1(=O)=O (stereo not drawn) 5.84%, Cc1cc(C)c(OCC(=O)Nc2ccccn2)c([N+](=O)[O-])c1 4.36%, COCCCNC(=O)c1ccc2c(=O)n(Cc3ccc(OC)cc3)c(=O)[nH]c2c1 17.4%, COc1ccc(CCNC(=O)CNC(=O)Cn2cnc3sc(C)c(C)c3c2=O)cc1OC -8.68%, COc1ccc(Nc2c(C)cccc2C)cc1 -1.03%, COc1ccc(Nc2ccc(Nc3ccc(OC)cc3)nn2)cc1 10.9%, O=C(O)CC1c2ccccc2CCN1S(=O)(=O)c1ccccc1 (stereo not drawn) 16.2%, CCOCCc1nnc(NC(=O)Cc2ccc(Br)cc2)s1 4.12%, O=C(Cc1n[nH]c(=O)[nH]c1=O)N/N=C/c1cccc(O)c1 9.95%, Cc1ccc(Oc2nc3ccccc3n3c(C)nnc23)c(C)c1 1.35%, CCN(CC(=O)NC(=O)NC1CCCC1)Cc1ccccc1 14.2%
